Reference: PubChem BioAssay AID1159580 (chemical genetic matrix, 2015)
About 2,000 (36%) of roughly 5,500 compounds were called active. Inconclusive results (about 18%) are left out. No stated cut-off is given here; in the data, active means normalized growth mostly below about 0.91 (no sharp cut-off); inconclusive means no clear call, values can overlap the other calls; inactive means mostly above about 0.92. The list shows a part of the results.

Experiment: chemical genetic growth profiling, strain panel (AID 1159580);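 further: tested at 20 µM; growth read once vehicle control cultures reached saturation at 30 °C; 1 = growth at the plate median or of vehicle wells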
Conditions: S. cerevisiae deletion strains, growth OD
[1] = locus YAR019C, strain CDC15, stronger effect = lower value
[2] = locus YBL105C, strain PKC1, stronger effect = lower value
[3] = locus YBR135W, strain CKS1, stronger effect = lower value
[4] = locus YBR136W, strain MEC1, stronger effect = lower value
[5] = locus YBR160W, strain CDC28, stronger effect = lower value
[6] = locus YDL017W, strain CDC7, stronger effect = lower value
[7] = locus YDL028C, strain MPS1, stronger effect = lower value
[8] = locus YDL101C, strain DUN1, stronger effect = lower value
[9] = locus YDL108W, strain KIN28, stronger effect = lower value
[10] = locus YDL132W, strain cdc53, stronger effect = lower value
[11] = locus YDL214C, strain PRR2, stronger effect = lower value
[12] = locus YDR052C, strain DBF4, stronger effect = lower value
[13] = locus YDR054C, strain cdc34, stronger effect = lower value
[14] = locus YDR226W, strain ADK1, stronger effect = lower value
[15] = locus YDR477W, strain SNF1, stronger effect = lower value
[16] = locus YER123W, strain YCK3, stronger effect = lower value
[17] = locus YER133W, strain GLC7, stronger effect = lower value
[18] = locus YFL009W, strain cdc4, stronger effect = lower value
[19] = locus YFL029C, strain CAK1, stronger effect = lower value
[20] = locus YFR003C, strain YPI1, stronger effect = lower value
[21] = locus YFR019W, strain FAB1, stronger effect = lower value
[22] = locus YFR028C, strain CDC14, stronger effect = lower value
[23] = locus YGR040W, strain KSS1, stronger effect = lower value
[24] = locus YGR052W, strain FMP48, stronger effect = lower value
[25] = locus YGR092W, strain DBF2, stronger effect = lower value
[26] = locus YHR030C, strain SLT2, stronger effect = lower value
[27] = locus YHR079C, strain IRE1, stronger effect = lower value
[28] = locus YHR082C, strain KSP1, stronger effect = lower value
[29] = locus YHR205W, strain SCH9, stronger effect = lower value
[30] = locus YIL147C, strain SLN1, stronger effect = lower value
[31] = locus YJL095W, strain BCK1, stronger effect = lower value
[32] = locus YJL128C, strain PBS2, stronger effect = lower value
[33] = locus YJL157C, strain FAR1, stronger effect = lower value
[34] = locus YJR016C, strain ILV3, stronger effect = lower value
[35] = locus YJR066W, strain TOR1 (second series), stronger effect = lower value
[36] = locus YJR066W, strain TOR1, stronger effect = lower value
[37] = locus YKL048C, strain ELM1, stronger effect = lower value
[38] = locus YKL067W, strain YNK1, stronger effect = lower value
[39] = locus YKL101W, strain HSL1, stronger effect = lower value
[40] = locus YKL193C, strain SDS22, stronger effect = lower value
[41] = locus YKL203C, strain TOR2, stronger effect = lower value
[42] = locus YLR113W, strain HOG1, stronger effect = lower value
[43] = locus YLR133W, strain CKI1, stronger effect = lower value
[44] = locus YLR403W, strain SFP1, stronger effect = lower value
[45] = locus YML070W, strain DAK1, stronger effect = lower value
[46] = locus YMR001C, strain CDC5, stronger effect = lower value
[47] = locus YMR205C, strain PFK2 (second series), stronger effect = lower value
[48] = locus YMR277W, strain FCP1, stronger effect = lower value
[49] = locus YNL006W, strain LST8, stronger effect = lower value
[50] = locus YNL020C, strain ARK1, stronger effect = lower value
[51] = locus YNL161W, strain CBK1, stronger effect = lower value
[52] = locus YNL183C, strain NPR1, stronger effect = lower value
[53] = locus YNL207W, strain RIO2, stronger effect = lower value
[54] = locus YNL222W, strain SSU72, stronger effect = lower value
[55] = locus YNL307C, strain MCK1 (second series), stronger effect = lower value
[56] = locus YOL078W, strain AVO1, stronger effect = lower value
[57] = locus YOL136C, strain PFK27, stronger effect = lower value
[58] = locus YOR061W, strain CKA2, stronger effect = lower value
[59] = locus YOR119C, strain RIO1, stronger effect = lower value
[60] = locus YOR231W, strain MKK1, stronger effect = lower value
[61] = locus YOR329C, strain SCD5, stronger effect = lower value
[62] = locus YPL031C, strain PHO85, stronger effect = lower value
[63] = locus YPL153C, strain RAD53, stronger effect = lower value
[64] = locus YPL204W, strain HRR25, stronger effect = lower value
[65] = locus YPL209C, strain IPL1, stronger effect = lower value
[66] = locus YPL256C, strain CLN2, stronger effect = lower value
[67] = locus YPR025C, strain CCL1, stronger effect = lower value
[68] = locus YPR106W, strain ISR1, stronger effect = lower value
[69] = locus YPR111W, strain DBF20, stronger effect = lower value
[70] = strain NNK1, stronger effect = lower value
[71] = strain TSCII, stronger effect = lower value

Measured: normalized growth

COc1ccc(C(CC(=O)c2ccccc2)Sc2ccccc2N)cc1OC (configuration not stated)
inactive: [1] 0.977 | [2] 0.971 | [3] 0.98 | [4] 0.972 | [5] 0.98 | [6] 0.972 | [7] 0.979 | [8] 0.976 | [9] 0.974 | [10] 0.987 | [11] 0.948 | [12] 0.974 | [13] 0.971 | [14] 0.979 | [15] 0.958 | [16] 0.935 | [17] 0.954 | [18] 0.981 | [19] 0.966 | [20] 0.972 | [21] 0.963 | [22] 0.967 | [23] 0.946 | [24] 1.02 | [25] 0.959 | [26] 0.921 | [27] 0.95 | [28] 0.985 | [29] 0.935 | [30] 0.965 | [31] 0.947 | [32] 0.944 | [33] 0.965 | [34] 0.985 | [35] 1 | [36] 0.955 | [37] 0.977 | [38] 0.946 | [39] 0.927 | [40] 0.979 | [41] 0.99 | [42] 0.898 | [43] 0.952 | [44] 0.934 | [45] 0.941 | [46] 0.965 | [47] 0.958 | [48] 0.983 | [49] 0.984 | [50] 0.961 | [51] 0.978 | [52] 0.966 | [53] 0.975 | [54] 0.979 | [55] 0.974 | [56] 0.98 | [57] 0.955 | [58] 0.934 | [59] 0.962 | [60] 0.937 | [61] 0.971 | [62] 0.957 | [63] 0.978 | [64] 0.993 | [65] 0.984 | [66] 0.899 | [67] 0.976 | [68] 0.967 | [69] 0.979 | [70] 0.968 | [71] 0.973

Cc1cc(C)cc(Sc2ccc3nnc(-c4ccccc4)n3n2)c1
inactive: [1] 0.983 | [2] 0.988 | [3] 0.984 | [4] 0.977 | [5] 0.988 | [6] 0.986 | [7] 1 | [8] 0.973 | [9] 0.993 | [10] 0.977 | [11] 0.998 | [12] 0.986 | [13] 0.975 | [14] 0.982 | [15] 0.99 | [16] 0.972 | [17] 0.978 | [18] 0.979 | [19] 0.984 | [20] 0.991 | [21] 0.962 | [22] 0.987 | [23] 0.991 | [24] 1.09 | [25] 0.977 | [26] 1.08 | [27] 1.07 | [28] 1.07 | [29] 0.988 | [30] 1 | [31] 1.06 | [32] 0.933 | [33] 0.982 | [34] 0.979 | [35] 0.942 | [36] 1.11 | [37] 0.979 | [38] 0.999 | [39] 0.986 | [40] 0.983 | [41] 1.06 | [42] 0.978 | [43] 0.998 | [44] 1 | [45] 0.983 | [46] 0.981 | [47] 0.997 | [48] 0.986 | [49] 0.998 | [50] 1 | [51] 0.986 | [52] 1.1 | [53] 0.989 | [54] 0.983 | [55] 0.995 | [56] 0.992 | [57] 0.995 | [58] 0.986 | [59] 0.993 | [60] 1.05 | [61] 0.985 | [62] 0.978 | [63] 0.944 | [64] 0.965 | [65] 0.985 | [66] 1.04 | [67] 0.984 | [68] 0.977 | [69] 0.982 | [70] 0.98 | [71] 0.982
